PubChem BioAssay
Some of the results follow. Activity calls are given as the source filed them.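 Rule for the calls, unless noted: active = mean inhibition above about 50% in the one-dose retest (limit read from the data); inactive = the rest.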

Columns and labels:
[1] = molecular target: Sentrin-specific protease 8 (Homo sapiens) (UniProt Q96LD8); assay: human SENP8 peptidase blockers, hit retest – biochemical, luminescence, single concentration, confirmation (AID 488912;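 active = mean inhibition across replicates above about 50%, limit read from the data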); settings: Recombinant SENP8, Z-RLRGG-aminoluciferin luminescence, 60 min; at 12.5 µM; hits give high values
Chain of Sentrin-specific protease 8 (Homo sapiens) (Q96LD8 whole entry, looked up, the tested form may be a part): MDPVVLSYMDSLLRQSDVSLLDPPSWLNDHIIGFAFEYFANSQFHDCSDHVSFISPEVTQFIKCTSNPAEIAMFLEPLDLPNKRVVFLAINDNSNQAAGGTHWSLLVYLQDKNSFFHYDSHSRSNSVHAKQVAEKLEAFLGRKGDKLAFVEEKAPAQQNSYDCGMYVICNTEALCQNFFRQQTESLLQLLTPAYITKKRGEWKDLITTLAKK

[2] = molecular target: Sentrin-specific protease 6 (Homo sapiens) (UniProt Q9GZR1); assay: inhibition of human SENP6 catalytic domain – biochemical, luminescence, single concentration, confirmation (AID 488915); settings: recombinant SENP6, Z-RLRGG-aminoluciferin luminescence; at 12.5 µM; hits give high values
Chain of Sentrin-specific protease 6 (Homo sapiens) (Q9GZR1 628-1112 limits assumed): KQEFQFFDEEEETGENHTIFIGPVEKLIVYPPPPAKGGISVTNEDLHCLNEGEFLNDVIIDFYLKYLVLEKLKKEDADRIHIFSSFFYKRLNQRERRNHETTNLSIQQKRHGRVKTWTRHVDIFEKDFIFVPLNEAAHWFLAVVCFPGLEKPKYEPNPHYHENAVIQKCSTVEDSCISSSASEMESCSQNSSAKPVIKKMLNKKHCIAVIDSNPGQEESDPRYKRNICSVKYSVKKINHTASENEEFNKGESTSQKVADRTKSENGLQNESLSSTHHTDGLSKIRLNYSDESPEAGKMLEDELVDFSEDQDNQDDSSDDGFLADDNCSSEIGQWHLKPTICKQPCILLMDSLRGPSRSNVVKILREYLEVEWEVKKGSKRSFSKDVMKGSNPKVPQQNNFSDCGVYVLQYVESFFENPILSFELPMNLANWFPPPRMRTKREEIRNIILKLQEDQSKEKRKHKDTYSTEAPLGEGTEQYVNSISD

[3] = molecular target: Sentrin-specific protease 7 (Homo sapiens) (UniProt Q9BQF6); assay: human SENP7 peptidase blockers, hit retest – biochemical, luminescence, single concentration, confirmation (AID 488917); settings: recombinant SENP7, Z-RLRGG-aminoluciferin luminescence, 40 min; at 12.5 µM; hits give high values
Chain of Sentrin-specific protease 7 (Homo sapiens) (Q9BQF6 706-1050 limits assumed): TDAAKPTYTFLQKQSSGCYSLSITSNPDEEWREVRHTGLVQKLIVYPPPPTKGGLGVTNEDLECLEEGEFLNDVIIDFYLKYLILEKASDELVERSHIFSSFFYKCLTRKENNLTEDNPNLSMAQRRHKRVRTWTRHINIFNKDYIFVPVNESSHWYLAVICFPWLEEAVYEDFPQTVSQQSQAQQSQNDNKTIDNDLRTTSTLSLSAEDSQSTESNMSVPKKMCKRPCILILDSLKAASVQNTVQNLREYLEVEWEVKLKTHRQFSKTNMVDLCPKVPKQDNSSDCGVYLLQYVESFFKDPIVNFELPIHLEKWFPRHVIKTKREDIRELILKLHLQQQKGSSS

[4] = molecular target: Caspase-3 (Homo sapiens) (UniProt P42574); assay: human caspase-3 activity blockade, out-of-family – biochemical, single concentration, selectivity assay for SENP inhibitor project, confirmation (AID 488918;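 active = mean inhibition above about 50%, limit read from the data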;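 note: plate controls were enzyme with DMSO for no effect and wells without caspase-3 for full effect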); settings: purified caspase-3, Z-DEVD-aminoluciferin luminescence, 60 min; at 12.5 µM; hits give high values
Chain of Caspase-3 (Homo sapiens) (P42574 28-227 limits assumed): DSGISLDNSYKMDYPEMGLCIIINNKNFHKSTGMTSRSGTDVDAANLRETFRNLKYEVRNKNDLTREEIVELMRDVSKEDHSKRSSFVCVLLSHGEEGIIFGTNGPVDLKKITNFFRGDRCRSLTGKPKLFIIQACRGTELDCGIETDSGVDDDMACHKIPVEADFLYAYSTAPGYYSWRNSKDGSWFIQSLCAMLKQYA

[5] = Ultra-Glo luciferase signal interference – biochemical, single concentration, SENP8 reaction pre-completed, artefact control for SENP inhibitor project, confirmation (AID 488919;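 active = mean inhibition above about 50% when retested at one dose, limit read from the data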;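 note: plate controls were DMSO wells with completed reaction for no effect and substrate without enzyme for full effect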); settings: Pre-incubated SENP8/Z-RLRGG-aminoluciferin, luciferase luminescence interference; at 12.5 µM; hits give high values

Measured: inhibition

O=c1c(-c2cccc(Cl)c2)c[nH]n1-c1ccccc1
active: [1] 63.9% | [2] 61.4% | [3] 80.8% | [4] 76.2% | [5] 63.8%

Cc1ccc(OC(=O)c2cc3ccccc3o2)cc1
inactive: [4] 46.9%
active: [1] 50.7% | [2] 51.4% | [3] 90.8% | [5] 64.7%

O=C(Nc1ccccc1)c1ccc(NC(=O)c2cccs2)cc1
inactive: [1] -8.2% | [2] -4.8% | [3] 0.7% | [4] 38.2% | [5] -1.7%

Cc1cccc(OC(=O)c2sc3ncn(C)c(=O)c3c2C)c1
inactive: [1] 1.1% | [2] 0.1% | [3] 17.1% | [4] 14.4% | [5] -2.4%

COc1cccc(C(=O)Nc2ccc(NC(=O)c3ccco3)cn2)c1
active: [1] 53.1% | [2] 51% | [3] 82.4% | [4] 76.1% | [5] 62.4%

Cc1ccc(C(=O)O/N=C(\N)c2ccccn2)cc1Cl
active: [2] 81.3% | [4] 53.7% | [5] 50.2%
inactive: [1] 38.5% | [3] 27.2%

O=C(Nc1ccccc1)c1ccc2c(c1)OCO2
active: [2] 74.3% | [3] 93.9% | [4] 88.9% | [5] 54.8%
inactive: [1] 10.6%

CC(=O)Oc1ccc2c(c1)C(=O)c1ccccc1C2=O
inactive: [1] 38.1% | [2] 43.9% | [5] 25.6%
active: [3] 67.4% | [4] 57.6%

CC1=CC(=C(C#N)c2nc3ccccc3s2)C=C(C)N1c1ccc(F)cc1F
inactive: [1] 12.4% | [2] 19% | [3] -0.4% | [4] -3.2% | [5] -9.8%

O=c1[nH]c(/C=C/c2cccc(Br)c2)nc2ccccc12
inactive: [1] 2.7% | [2] 1.4% | [3] 12.3% | [4] 17.6% | [5] 1%

O=C(Nc1ccc2c(c1)CCC2)c1cccc(S(=O)(=O)Nc2ccccc2Cl)c1
active: [3] 50.8%
inactive: [1] 44% | [2] 40.3% | [4] 13.2% | [5] 4.6%

CCCCOc1ccc(-c2nnc(-c3ccco3)o2)cc1
inactive: [1] 37.7% | [2] 44.6% | [3] 41.1% | [4] 12.6% | [5] 2%

CN(CCO)c1ccc(/C=N/Nc2nncc3ccccc23)cc1
active: [1] 98.7% | [2] 99.7% | [3] 103% | [4] 98.7% | [5] 93.4%

O=C(Nc1ccc(C(=O)O)c(O)c1)c1ccccc1
active: [1] 73% | [2] 73.7% | [3] 94.9% | [4] 93.7% | [5] 82.8%

Fc1ccc(COc2ccc(-c3nnco3)cc2)cc1
active: [2] 60.4% | [3] 85.8% | [4] 67.9% | [5] 65.6%
inactive: [1] 29%

c1ccc2sc(NN=C3CCCC3)nc2c1
active: [1] 86.8% | [2] 85.9% | [3] 98.8% | [4] 88%
inactive: [5] 15.5%

CCOc1ccc2nc(C(=O)N3CCCC(C)C3)sc2c1 (stereo not given)
active: [1] 59.3% | [2] 68.3% | [3] 86.3% | [4] 62.5% | [5] 66.4%

c1ccc(Nc2nc(-c3ccncc3)cs2)nc1
active: [1] 84.9% | [2] 85.1% | [3] 97.3% | [4] 84%
inactive: [5] 45.3%

Cc1ccn2cc(-c3nonc3C)cc2c1
inactive: [1] 47.6% | [5] 33%
active: [2] 77% | [3] 95.7% | [4] 73.7%

O=C1C(=O)N(CCCN2CCOCC2)C(c2ccc([N+](=O)[O-])cc2)/C1=C(\O)c1ccc2c(c1)OCCO2 (stereo not given)
inactive: [1] -13.1% | [2] -8.9% | [3] -9% | [4] -4.4% | [5] -12.5%

O=c1oc2cc(O)ccc2cc1-c1ccc(F)cc1
active: [1] 98.4% | [2] 99.7% | [3] 103% | [4] 98.2% | [5] 95.4%

Cc1cccc(NS(=O)(=O)c2cccc(C(=O)NNC(=O)c3ccccc3O)c2)c1
inactive: [1] 26.9% | [5] 49.9%
active: [2] 54.5% | [3] 75.5% | [4] 56.8%

CCOc1ccc(N/C=C/C(=O)c2ccccc2)cc1
inactive: [1] 10.5% | [5] 19.3%
active: [2] 94.9% | [3] 63.3% | [4] 81.1%
